Laboratory results as given in PubChem BioAssay (Tox21).
Inconclusive results are not listed. The source made the active and inactive calls. Unless noted, the call rests on the fitted dose curve; in most records, active means well fitted curve in the direction sought with a large enough effect in the repeat runs; inconclusive means weak or mixed curves; inactive means no such curve, though single readings can be large; an effect the other way counts as inactive or inconclusive.

Assays:
[1] = qHTS assay for small molecule agonists of the p53 signaling pathway (AID 651631; calls by dose curve; further: nearly all actives have a fitted effect of over 15% in size; further: potency means the concentration at half of the fitted maximal effect)
How it was run: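 Beta-lactamase reporter activity under p53 response elements was quantified in HCT-116 cells by FRET fluorescence, following 16 h incubation with test compounds at 37 °C and 2 h substrate development at room temperature.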

[2] = qHTS assay for small molecules that induce genotoxicity in human embryonic kidney cells expressing luciferase-tagged ATAD5 (AID 651632); further: nearly all actives have a fitted effect of over 15% in size; further: potency means the concentration at half of the fitted maximal effect
How it was run: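 Luminescent reporter readout, HEK293T ATAD5-luc line: 16 hr drug exposure (37C, 5% CO2) followed by Amplite, 30 min RT.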

[3] = qHTS assay for small molecule agonists of the p53 signaling pathway - cell viability (AID 651633; calls by dose curve; further: nearly all actives have a fitted effect of over 30% in size; further: potency means the concentration at half of the fitted maximal effect)
How it was run: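 p53RE-bla cells were treated with compound for 16 hours at 37 C. Cytotoxicity was then measured as CellTiter-Glo luminescence after 30 min at room temperature.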

[4] = qHTS assay for small molecules that induce genotoxicity in human embryonic kidney cells expressing luciferase-tagged ATAD5 - cell viability (AID 651634; calls by dose curve; further: nearly all actives have a fitted effect of over 25% in size; further: potency means the concentration at half of the fitted maximal effect)
How it was run: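 Viability read: CellTiter-Fluor fluorescence, 30 min at 37C. Cells: HEK293T, luciferase-tagged ATAD5. Exposure: 15.5 hr, 37C, 5% CO2, compound or DMSO vehicle.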

[5] = qHTS assay for small molecule disruptors of the mitochondrial membrane potential - cell viability (AID 720634; calls by dose curve; further: nearly all actives have a fitted effect of over 20% in size; further: potency means the concentration at half of the fitted maximal effect)
How it was run: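 HepG2, 1 hr compound, 37 C. ATP luminescence via CellTiter-Glo, 30 min RT, same well as m-MPI.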

[6] = qHTS assay for small molecule disruptors of the mitochondrial membrane potential (AID 720635); further: potency means the concentration at half of the fitted maximal effect
How it was run: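 HepG2 cells exposed to compound 1 hr at 37C, then Mito-MPS dye 30 min. Ratio read of aggregate (540/590 nm) versus monomer (490/535 nm) fluorescence.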

[7] = qHTS assay to test for compound auto fluorescence at 590 nm (red) in HepG2 cells (AID 720674)
How it was run: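 HepG2 cells, 2,000 per well in MEM with 10% FBS, attached overnight at 37 C, then got 23 nL compound or DMSO. After 1 hr at 37 C, 5% CO2, red fluorescence was read at 540/590 nm against Rose Bengal sodium as reference.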

[8] = qHTS assay to test for compound auto fluorescence at 535 nm (green) in HepG2 cells (AID 720675)
[9] = qHTS assay to test for compound auto fluorescence at 460 nm (blue) in HEK293 cells (AID 720678)
How it was run: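 Measured: blue fluorescence (Ex 405/Em 460 nm) of compound-treated HEK293 cells, incubated overnight at 37C with 5% CO2 and scaled to triamterene equivalents.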

[10] = qHTS assay to test for compound auto fluorescence at 590 nm (red) in HEK293 cells (AID 720679)
How it was run: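 Using HEK293 cells at 2,000 per well, the screen added 23 nL of each compound after cell attachment and incubated overnight (37C, 5% CO2). The plate reader then captured red-label fluorescence, Ex/Em 540/590nm.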

Measured: Potency

C=CC[N@@+]12CC[C@@]34c5ccccc5N5/C=C6/[C@H]7C[C@H]8[C@@]9(CC[N@@+]8(CC=C)C/C7=C/CO)c7ccccc7N(/C=C(/[C@@H](C[C@@H]31)/C(=C\CO)C2)[C@H]54)[C@@H]69
inactive: [1] | [2] | [3] | [4] | [5] | [6] | [7] | [8] | [9] | [10]

CC(=O)Oc1cc(C(F)(F)F)ccc1C(=O)O
inactive: [1] | [2] | [3] | [4] | [5] | [6] | [7] | [8] | [9] | [10]

Cc1cnc(C(=O)O)c[n+]1[O-]
inactive: [1] | [2] | [3] | [4] | [5] | [6] | [7] | [8] | [9] | [10]

CC[C@@H](C)[C@H](N)C(=O)O
inactive: [1] | [2] | [3] | [4] | [5] | [6] | [7] | [8] | [9] | [10]

C[C@]12O[C@H](C[C@]1(O)CO)n1c3ccccc3c3c4c(c5c6ccccc6n2c5c31)CNC4=O
inactive: [2] | [5] | [7] | [8] | [9] | [10]
active: [1] 0.075 µM | [3] 0.944 µM | [4] 4.73 µM | [6] 3.76 µM

NCC[C@H](O)C(=O)N[C@@H]1C[C@H](N)[C@@H](O[C@H]2O[C@H](CN)CC[C@H]2N)[C@H](O)[C@H]1O[C@H]1O[C@H](CO)[C@@H](O)[C@H](N)[C@H]1O
inactive: [1] | [2] | [3] | [4] | [5] | [6] | [7] | [8] | [9] | [10]

O=C(O)[C@H]1CN(C/C=C/P(=O)(O)O)CCN1
inactive: [1] | [2] | [3] | [4] | [5] | [6] | [7] | [8] | [9] | [10]

CO/N=C(\C(=O)N[C@@H]1C(=O)N2C(C(=O)O)=C(CSc3nc(C)c(CC(=O)O)s3)CS[C@H]12)c1csc(N)n1
inactive: [1] | [2] | [3] | [4] | [5] | [6] | [7] | [8] | [9] | [10]

FC(F)(F)C(F)(F)C(F)(F)C(F)(F)C(F)(F)F
inactive: [1] | [2] | [3] | [4] | [5] | [6] | [7] | [8] | [9] | [10]

CC1(C)S[C@@H]2[C@H](NC(=O)[C@@H](NC(=O)N3CCNC3=O)c3ccccc3)C(=O)N2[C@H]1C(=O)O
inactive: [1] | [2] | [3] | [4] | [5] | [6] | [7] | [8] | [9] | [10]

CCC(O)c1ccccc1 (stereo not given)
inactive: [1] | [2] | [3] | [4] | [5] | [6] | [7] | [8] | [9] | [10]

CC(=O)OCC(=O)[C@@]1(O)CC[C@H]2[C@@H]3C[C@H](C)C4=CC(=O)C=C[C@]4(C)[C@H]3[C@@H](O)C[C@@]21C
inactive: [1] | [2] | [3] | [4] | [5] | [6] | [7] | [8] | [9] | [10]

Cc1cn([C@H]2C[C@H](O)[C@@H](CO)O2)c(=O)[nH]c1=O
inactive: [1] | [2] | [3] | [4] | [5] | [6] | [7] | [8] | [9] | [10]

Cc1ncc(C[n+]2csc(CCOP(=O)(O)O)c2C)c(N)n1
inactive: [1] | [2] | [3] | [4] | [5] | [6] | [7] | [8] | [9] | [10]

N[C@H](C(=O)O)[C@@H]1CC(Cl)=NO1
active: [1] 2.98 µM | [3] 13.3 µM
inactive: [2] | [4] | [5] | [6] | [7] | [8] | [9] | [10]

CSCC[C@H](NC(=O)[C@H](Cc1ccc(OS(=O)(=O)O)cc1)NC(=O)[C@@H](N)CC(=O)O)C(=O)NCC(=O)N[C@@H](Cc1c[nH]c2ccccc12)C(=O)N[C@@H](CCSC)C(=O)N[C@@H](CC(=O)O)C(=O)N[C@@H](Cc1ccccc1)C(N)=O
inactive: [1] | [2] | [3] | [4] | [5] | [6] | [7] | [8] | [9] | [10]

CCN(CC)C(=O)c1cccnc1
inactive: [1] | [2] | [3] | [4] | [5] | [6] | [7] | [8] | [9] | [10]

COc1ccc(/C=C/C(=O)O)cc1
inactive: [1] | [2] | [3] | [4] | [5] | [6] | [7] | [8] | [9] | [10]

NC[C@H]1O[C@H](O[C@H]2[C@H](O)[C@@H](O[C@H]3O[C@H](CO)[C@@H](O)[C@H](N)[C@H]3O)[C@H](N)C[C@@H]2N)[C@H](N)C[C@@H]1O
inactive: [1] | [2] | [3] | [4] | [5] | [6] | [7] | [8] | [9] | [10]

CO[C@H]1C[C@H](O[C@H]2[C@H](C)[C@@H](O[C@@H]3O[C@H](C)C[C@H](N(C)C)[C@H]3O)[C@@H](C)C[C@]3(CO3)C(=O)[C@H](C)[C@@H](O)[C@@H](C)[C@@H](C)OC(=O)[C@@H]2C)O[C@@H](C)[C@@H]1O
inactive: [1] | [2] | [3] | [4] | [5] | [6] | [7] | [8] | [9] | [10]

C=CC1=C(C(=O)O)N2C(=O)[C@@H](NC(=O)/C(=N/OCC(=O)O)c3csc(N)n3)[C@H]2SC1 (stereo in doubt)
inactive: [1] | [2] | [3] | [4] | [5] | [6] | [7] | [8] | [9] | [10]

COc1c(O)cc2c(c1O)[C@@H]1O[C@H](CO)[C@@H](O)[C@H](O)[C@H]1OC2=O
inactive: [1] | [2] | [3] | [4] | [5] | [6] | [7] | [8] | [9] | [10]

CC(C)(Oc1ccc(C2CCCc3ccccc32)cc1)C(=O)O (stereo not given)
inactive: [1] | [2] | [3] | [4] | [5] | [6] | [7] | [8] | [9] | [10]

C1CCc2nnnn2CC1
inactive: [1] | [2] | [3] | [4] | [5] | [6] | [7] | [8] | [9] | [10]

O=C(O)/C=C/C(O)c1ccc(Cl)cc1 (stereo not given)
inactive: [1] | [2] | [3] | [4] | [5] | [6] | [7] | [8] | [9] | [10]

C[Se]CC[C@H](N)C(=O)O
inactive: [1] | [2] | [3] | [4] | [5] | [6] | [7] | [8] | [9] | [10]

Nc1nc(NC2CC2)c2ncn([C@@H]3C=C[C@@H](CO)C3)c2n1
inactive: [1] | [3] | [4] | [5] | [6] | [7] | [8] | [9] | [10]
active: [2] 13.3 µM

O=C(O)COc1ccccc1/C=N/NC(=O)c1ccncc1
inactive: [1] | [2] | [3] | [4] | [5] | [6] | [7] | [8] | [9] | [10]

C[C@@H]1C[C@H]2[C@@H]3C[C@H](F)C4=CC(=O)C=C[C@]4(C)[C@@]3(Cl)[C@@H](O)C[C@]2(C)[C@H]1C(=O)COC(=O)C(C)(C)C
inactive: [1] | [2] | [3] | [4] | [5] | [6] | [7] | [8] | [9] | [10]

Cc1onc(-c2c(F)cccc2Cl)c1C(=O)N[C@@H]1C(=O)N2[C@@H]1SC(C)(C)[C@@H]2C(=O)O
inactive: [1] | [2] | [3] | [4] | [5] | [6] | [7] | [8] | [9] | [10]

CCCCCCCCOC(=O)c1cc(O)c(O)c(O)c1
active: [1] 61.1 µM | [3] 54.5 µM | [5] 13.7 µM | [6] 6.11 µM
inactive: [2] | [4] | [7] | [8] | [9] | [10]

CCCCCCOC(=O)c1cccnc1
inactive: [1] | [2] | [3] | [4] | [5] | [6] | [7] | [8] | [9] | [10]

CC[C@H]1OC(=O)C[C@@H](O)[C@H](C)[C@@H](O[C@@H]2O[C@H](C)[C@@H](O)[C@H](N(C)C)[C@H]2O)[C@@H](CCN2C[C@H](C)C[C@H](C)C2)C[C@@H](C)C(=O)/C=C/C(C)=C/[C@@H]1CO[C@@H]1O[C@H](C)[C@@H](O)[C@@H](OC)[C@H]1OC
inactive: [1] | [2] | [3] | [4] | [5] | [6] | [7] | [8] | [9] | [10]

CC1CCCCN1CCCOC(=O)c1ccccc1 (stereo not given)
inactive: [1] | [2] | [3] | [4] | [5] | [6] | [7] | [8] | [9] | [10]

CCc1cn([C@H]2C[C@H](O)[C@@H](CO)O2)c(=O)[nH]c1=O
inactive: [1] | [2] | [3] | [4] | [5] | [6] | [7] | [8] | [9] | [10]

NCC1CCC(C(=O)O)CC1 (stereo not given)
inactive: [1] | [2] | [3] | [4] | [5] | [6] | [7] | [8] | [9] | [10]

CS(=O)(=O)c1ccc([C@@H](O)[C@@H](COC(=O)CN)NC(=O)C(Cl)Cl)cc1
inactive: [1] | [2] | [3] | [4] | [5] | [6] | [7] | [8] | [9] | [10]
